The text below walks through data of PubChem BioAssay AID651821 (The Scripps Research Institute Molecular Screening Center, 2012).

SMILES strings stand for the structures. Hit rate of the full screen: of about 370,000 compounds, about 4,700 (1.3%) were called active. The list comes from a sample in which actives are over-represented; it also holds similar structures and randomly drawn compounds. A number with no mark means an inactive call.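 How the source made its calls: active means inhibition above the plate cutoff, the mean of all test compounds on that plate plus 3 SD (cut at about 35% in these data); inactive means the rest.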

This experiment is described as follows: small molecules binding CAG repeat RNA – biochemical, fluorescence, primary screen (AID 651821).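 Further: 0% = DMSO alone and 100% = 100 µM mitoxantrone as full dye displacement; higher means more dye released from RNA so lower well fluorescence.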 The following applies: r(CAG) RNA repeat, TO-PRO-1 dye displacement fluorescence; at 3 µM; active compounds read high.
In the case of `CC(C)(C)OC(=O)NCc1cc(F)ccc1/C=C/S(=O)(=O)NCCc1ccccc1`, the inhibition was -0.33%.

Consider `COc1ccc(Cn2c(O)c(/C=C3/C=CC=N3)c(=O)[nH]c2=O)cc1`, for which the inhibition was 4.64%.

As to `COC(=O)C1CN(CC(C)C)CCS(=O)(=O)N1Cc1ccc(F)cc1` (stereo unspecified), the inhibition is -0.73%.

Take `CC(C)CNS(=O)(=O)CC1NCCc2ccccc21` (stereo unspecified): the inhibition is 5.19%.

As to `CC1(C(=O)NS(=O)(=O)c2ccccc2)CCN1C(=O)Cc1ccc(-c2ccccc2)cc1` (stereo unspecified), the inhibition was 41.7% (active).

Turning to `CCOC(=O)[C@]12CCCC3=C1N(CCC3)C(=O)[C@@H](CC(=O)NCC13CC4CC(CC(C4)C1)C3)C2`, the inhibition was -1.58%.

Take `Cc1sc2nc(SCC(=O)c3ccc(O)c(O)c3)n(Cc3ccco3)c(=O)c2c1C`: the inhibition was 60.5% (active).

In the case of `C=CCN1C(=O)[C@@H](CC(=O)N2CCN(C(=O)OCC)CC2)[C@]2(C(=O)OCC)CCCCC/C=C/12`, the inhibition was 1.94%.

On to `Cc1c(C)c2c(OCC(=O)NCCCO)cc3c(c2oc1=O)CCC(C)(C)O3`, for which the inhibition was -6.81%.

On to `CN1CCN(S(=O)(=O)c2cccc(C(=O)Nc3sccc3C#N)c2)CC1`, for which the inhibition is 44.6% (active).

Consider `Cc1ccnc(NS(=O)(=O)c2ccc(NC(=O)c3ccc(S(=O)(=O)N4CCOCC4)cc3)cc2)n1`, for which the inhibition is 12.3%.

For the compound `COC(=O)c1ccc(C(NC(=O)OCc2ccccc2)/C(F)=C/[C@@H](C)C(=O)O)cc1` (stereo partly specified), the inhibition is 7.38%.

In the case of `O=C(COc1ccccc1Cl)Nn1cnnc1`, the inhibition was 2.37%.

In the case of `Cc1noc(C)c1S(=O)(=O)Nc1ccc(C(=O)O)cc1`, the inhibition was -0.8%.

Turning to `Cc1c[nH]c2cccc(-c3ccc(Cl)cc3)c12`, the inhibition was 1.17%.

On to `COc1ccc(C(=O)/C=C/c2ccc(-c3ccccc3)cc2)cc1CSCC(=O)O`, for which the inhibition was 63.2% (active).

Turning to `O=C(Nc1nnc(-c2ccccc2)o1)c1cccc(S(=O)(=O)N2CCOCC2)c1`, the inhibition is 8.5%.

Regarding `Cc1ccc(CNC(=O)Nc2nnc([C@H]3C[C@H](O)[C@@H](CO)O3)s2)cc1`, the inhibition is 6.41%.

For the compound `COC(=O)c1scc(C)c1NC(=O)CSc1ccc(Cl)cc1`, the inhibition is -5.15%.

On to `Cc1csc(CN(C)C(=O)CC2C(=O)NCCN2CC(C)(C)C)n1` (stereo unspecified), for which the inhibition was -3.94%.

As to `CC(C)[C@H](NC(=O)OCc1ccccc1)C(=O)OCc1ccccc1`, the inhibition was -7.02%.

For the compound `COc1ccccc1Cc1c(-c2ccc(F)cc2)nc2ccc(C)cn12`, the inhibition is 6.12%.

Turning to `C=C(C)CNC(=S)Nc1ccc(S(=O)(=O)Nc2cnc3ccccc3n2)cc1`, the inhibition was 19.2%.

As for `Cc1ccc(S(=O)(=O)/N=C2\C=C(NS(=O)(=O)c3ccc(C)cc3)C(=O)c3ccccc32)cc1`, the inhibition was 59.4% (active).

With `O=C(COC(=O)c1cc([N+](=O)[O-])ccc1NCc1ccccc1)NC1CCCCC1`, the inhibition was -1.88%.

With `COC(=O)[C@@]12CCCCC3=C1N(CCC3)C(=O)[C@H]2CC(=O)NCc1cccc2ccccc12`, the inhibition is 3.84%.

`COc1cc(SC#N)ccc1N=Cc1c(C)[nH]n(-c2ccc(C)cc2)c1=O`: the inhibition was 6.39%.

In the case of `CN1C(=O)c2cc(NS(C)(=O)=O)ccc2OC[C@@H]2O[C@@H](CC(=O)NCc3ccc(-c4ccccc4)cc3)CC[C@H]21`, the inhibition was 4.86%.

Turning to `O=C(O)C1CCCN1S(=O)(=O)c1ccc(Br)cc1` (stereo unspecified), the inhibition is -0.5%.

Consider `Cc1ccc(-c2nc3c(C)cc(Br)cn3c2Cc2ccccc2)cc1`, for which the inhibition was 10.3%.

With `COCCNC(=S)N(C)[C@H]1C[C@H]2c3[nH]c4ccccc4c3CCN2C[C@H]1[C@H](C)O`, the inhibition is 0.81%.
